Source: PubChem BioAssay (National Center for Advancing Translational Sciences (NCATS))
A selection: hits, their analogues and other compounds. The true share with any hit is near 6.9%.
VDR inhibitor = vitamin D3 receptor (human) inhibition; P11473; VDR-SRC2-3 peptide fluorescence polarization, 2 h; Potency, µM, for inactives: max response, negative = inhibition, most hits filed as inhibitors; hit rate 0.93% among 400,000; also: % is scaled to controls: 0 for no effect and ±100 for the full control effect
Target sequence (P11473 whole entry, looked up): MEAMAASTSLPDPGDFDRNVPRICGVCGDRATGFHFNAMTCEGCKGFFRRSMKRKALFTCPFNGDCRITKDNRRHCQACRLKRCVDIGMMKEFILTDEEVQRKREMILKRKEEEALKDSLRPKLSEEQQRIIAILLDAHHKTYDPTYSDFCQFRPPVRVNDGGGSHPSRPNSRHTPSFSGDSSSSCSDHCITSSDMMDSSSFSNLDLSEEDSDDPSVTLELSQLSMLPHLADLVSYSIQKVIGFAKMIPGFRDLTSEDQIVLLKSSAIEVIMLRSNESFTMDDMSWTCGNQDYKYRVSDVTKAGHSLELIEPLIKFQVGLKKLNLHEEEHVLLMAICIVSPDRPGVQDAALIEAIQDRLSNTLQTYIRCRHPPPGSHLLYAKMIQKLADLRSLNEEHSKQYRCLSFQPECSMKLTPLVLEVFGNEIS
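Compounds are added to VDR with labelled SRC2-3 coactivator peptide and held 2 h at room temperature. Inhibition of the VDR–peptide interaction is then read as a change in fluorescence polarization.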
JMJD2A Tudor inh = JMJD2A Tudor domain (human) inhibition. Potency, µM (doses to about 114 µM), for the others: at the top dose activity change, negative = inhibition, most hits filed as inhibitors. AlphaScreen JMJD2A-Tudor / H3K4me3 peptide binding. hit rate 4.4% among 390,000; also: % is scaled to controls: 0 for no effect and ±100 for the full control effect; nearly all actives have a fitted effect of over 50% in size
HP1b chromo inh = inhibitors of HP1-beta chromodomain binding to methylated histone tails | AlphaScreen HP1-beta / biotin-H3K9me3 peptide binding | Potency, µM (series often up to 114 µM), for the others: top-dose activity change, negative = inhibition, most hits filed as inhibitors | AID 540317 | hit rate 0.56% among 390,000; also: nearly all actives have a fitted effect of over 70% in size
Target sequence (P83916 whole entry, looked up): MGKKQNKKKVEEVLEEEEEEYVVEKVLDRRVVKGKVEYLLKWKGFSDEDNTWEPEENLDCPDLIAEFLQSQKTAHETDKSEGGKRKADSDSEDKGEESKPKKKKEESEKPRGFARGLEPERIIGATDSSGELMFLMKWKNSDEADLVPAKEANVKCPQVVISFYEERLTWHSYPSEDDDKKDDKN
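Compound inhibition of the preformed complex between 50 nM HP1-beta and 50 nM biotinylated H3K9me3 peptide was read by AlphaScreen. Buffer was PBS pH 7.4 with 0.01% Tween-20. Incubations ran 30 min at room temperature, with 10 ug/mL donor/acceptor beads.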
PLK1 PBD inh = PLK1 (human) polo-box domain binding inhibition; P53350; Plk1 PBD binding of FITC phosphopeptide, fluorescence polarization; Potency, µM, for inactives: max response, negative = inhibition, usual class: inhibitors; hit rate 2.8% among 360,000; also: series mostly up to about 57 µM; % is scaled to controls: 0 for no effect and ±100 for the full control effect; nearly all actives have a fitted effect of over 65% in size
L3MBTL1 block = inhibitors of human L3MBTL1; AlphaScreen L3MBTL1–H3K9me1 peptide binding; Potency, µM (highest dose often 57.1 µM), for inactives: at the top dose activity, negative = inhibition, hits mostly inhibitors; hit rate 0.66% among 230,000; also: % is scaled to controls: 0 for no effect and ±100 for the full control effect; nearly all actives have a fitted effect of over 60% in size
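L3MBTL1 50 nM + b-AHA-H3(1-15)K9me1 75 nM, 30 min RT; compound added, 30 min RT; streptavidin donor/Ni-chelate acceptor beads 10 ug/mL each final, 30 min RT dark; AlphaScreen read.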
BAZ2B inh = inhibitors of human BAZ2B bromodomain. Q9UIF8. AlphaScreen BAZ2B-H3K14Ac peptide displacement. Potency, µM (top dose mostly 114 µM), inactives show at the top dose activity change, negative = inhibition, usual class: inhibitors. hit rate 4.4% among 360,000; also: % is scaled to controls: 0 for no effect and ±100 for the full control effect; nearly all actives have a fitted effect of over 60% in size
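Inhibition is scored as reduced AlphaScreen emission. The BAZ2B/b-H3(5-23)K14Ac complex (50 nM each) in PBS pH 7.4, 0.01% Tween-20 meets compound (up to 110 uM) for 30 min at RT before bead addition.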
* hit, by the source's call; ? = inconclusive; / = no result shown; [ ] = remark or other dose. Calls follow the shape of the dose curve; as a rule, active = well fitted curve in the direction sought with a large enough effect; inconclusive = small, poorly fitted or top-dose-only effect, or another doubt; inactive = no such curve, though single readings can be large; an effect the other way counts as inactive or inconclusive. Potency is read from the fitted curve at half-maximal effect.

SMILES	VDR inhibitor	JMJD2A Tudor inh	HP1b chromo inh	PLK1 PBD inh	L3MBTL1 block	BAZ2B inh
CCOc1ccc(NC(c2ccccn2)c2oc(CO)cc(=O)c2O)cc1 (stereo not drawn)	?	22µM*	?	?	/	20µM*
Cc1ccc2[nH]c(O)c(N=NC(=O)c3ccc(NS(=O)(=O)c4cccs4)cc3)c2c1	4%	?	23%	-17%	/	-37%
CCc1cccc(Nc2c([N+](=O)[O-])cc(C(=O)N3CC(=O)Nc4ccccc43)cc2[N+](=O)[O-])c1	-7%	?	?	-4%	?	10µM*
COc1ccccc1NC(=O)Cc1cccc2ccccc12	14%	12%	82%	-11%	-6%[2.29 µM]	8%
C[C@H]1COc2cccc(N3CCSCC3)c2S(=O)(=O)N1	/	/	/	-5%	/	/
CC(C)C1Nc2ccc(C(=O)N3CCN(c4ccccn4)CC3)cc2NC1=O (stereo not drawn)	28%	-6%	25%	-15%	/	-8%
CC(Sc1nc(NCc2ccccc2)nc(N2CCOCC2)n1)C(=O)Nc1ccccc1 (stereo not drawn)	-21%	3%[11.4 µM]	-15%	30µM*	-9%	2%
O=C(c1ccccc1)N1CCN(C2CCCCCC2)CC1	-7%	3.2µM*	?	-1%	/	56µM*
CCOC(=O)N=S(N)(=O)c1ccc(Cl)cc1 (stereo not drawn)	-4%	-24%[11.4 µM]	-5%	11µM*	/	-6%
Cc1ccc(C(=O)C=CC=Cc2ccccc2)cc1	/	/	/	-10%	/	/
CC(=O)N(CCCN1CCOCC1)Cc1ccncc1	-9%	0%[11.4 µM]	26%	30µM*	/	?
CCOC(=O)c1c(NC(=O)c2ccccc2Cl)sc2c1CCc1ccccc1-2	?	8%	13%	6.7µM*	58%	25%
Cc1ccc(C)c(NC(=S)NNc2ccc(F)cc2F)c1	10µM*	32µM*	?	?	/	20µM*
CCCC(=O)O[C@]1(C(=O)CCl)[C@H](C)C[C@@H]2[C@H]3CCC4=CC(=O)C=C[C@]4(C)[C@@]3(F)C(=O)C[C@@]21C	-10%	/	/	/	/	/
CCSc1nnc(NC(=O)C(C)C)s1	-2%	-1%	30%	-1%	/	-1%
CC(Nc1ccc(Br)cn1)c1cc(Cl)ccc1O (stereo not drawn)	-9%	-16%[11.4 µM]	-4%	27µM*	11%	-1%
CC(=O)Nc1ccc(S(=O)(=O)NCC(=O)OCC(=O)NCCc2ccccc2)cc1	/	/	/	-27%	/	/
COc1ccc(NC(=O)CN2CCc3ccccc3C2)cc1	0%	22µM*	?	2%	/	/
CCOC(=O)N1CCN(C(=O)CSCC(=O)N=c2sc3cc(OC)ccc3n2C)CC1	?	-10%[11.4 µM]	-13%	27µM*	/	/
C#CCOCCOCCOCCNc1nc(N2CCN(C(=O)[C@H]([C@@H](C)CC)n3cc([C@@H](N)Cc4ccc(O)cc4)nn3)CC2)nc(N2CCN(C(=O)[C@H](CCCCN)n3cc([C@@H](N)C(C)CC)nn3)CC2)n1 (stereo partly drawn)	8%	50µM*	-2%	-6%	-11%	79µM*
Cc1cc(OCCn2cnc3ccccc3c2=O)cc(C(C)C)c1	-30%	79µM*	14%	21µM*	11%	-6%
Cc1ccc(S(=O)(=O)NCCSCc2ccco2)cc1	-3%	-22%	-4%	-14%	-11%	-19%
CC(=O)Nc1ccc(CN2CCCN(C)CC2)cc1	-7%	22µM*	?	3%	0%	?
Cc1[nH][nH]c(=O)c1C(c1ccc(Cl)cc1)c1c(C)[nH][nH]c1=O	-7%	-18%	36%	30µM*	-1%	0%
CCOc1ccc(C2C(C(=O)c3ccc(C)o3)=C(O)C(=O)N2CCN2CCOCC2)cc1OC (stereo not drawn)	-3%	28µM*	39%	-8%	-2%	?
SMILES	VDR inhibitor	JMJD2A Tudor inh	HP1b chromo inh	PLK1 PBD inh	L3MBTL1 block	BAZ2B inh
O=c1[nH]c(=O)c2[nH]c(=S)n(-c3ccccc3)c2[nH]1	-6%	40µM*	-7%	-8%	/	/
COc1ccc(C2=CC(c3ccccc3Cl)n3nc(-c4ccc(C)cc4)nc3N2)cc1 (stereo not drawn)	-14%	?	-11%	/	/	11µM*
CC(C)(C)NC(=O)C(c1cc2ccccc2o1)n1c(=O)c(-c2ccco2)nc2ccccc21 (stereo not drawn)	/	/	/	-28%	/	/
CCCC(=O)N1CCCC(c2nc(-c3cccs3)no2)C1 (stereo not drawn)	-2%	-17%[11.4 µM]	-14%	30µM*	/	9%
COc1ccc(C)cc1NC(=O)CSc1nnc(-c2ccccn2)n1Cc1ccco1	-1%	?	8%	-5%	-17%	?
COc1ccc(S(=O)(=O)NCc2ccc(C(=O)NCCCN3CC(C)CC(C)C3)cc2)cc1 (stereo not drawn)	-12%	?	12%	27µM*	/	-14%
COc1ccc(CN2CCN(Cc3ccccc3F)CC2)c(OC)c1	-3%	1.3µM*	?	6%	/	20µM*
COc1ccc(N(CC(=O)Nc2cc(C)ccc2C)S(=O)(=O)c2ccc(OC)c(OC)c2)cc1	11%	-15%	13%	/	/	4%
CCOc1ccccc1NC1=C(Cl)C(=O)N(Cc2ccccc2)C1=O	3%	-15%[11.4 µM]	-32%	-16%	/	?
CCOC(=O)c1[nH]c(C)c(C(=O)O)c1C	/	/	/	/	/	0%
CCOC(=O)c1nc(S(C)(=O)=O)ncc1N1CCOCC1	2%	-13%	21%	-2%	?	0%
O=C(NCCN1C(=O)S/C(=C\c2ccccc2F)C1=O)C1CCCN1C(=O)c1cccs1 (stereo not drawn)	-12%	-29%	6%	-22%	-1%	-10%
Cc1ccc(Cl)cc1Nc1nc(-c2sc(NC(=O)C(C)(C)C)nc2C)cs1	7%	?	13%	-18%	0%	56µM*
O=[N+]([O-])c1ccc2c(c1)C(=Nc1ccccc1)c1ccccc1-2	15%	32µM*	?	-15%	/	/
Cc1ccccc1OCCN1CCCC1	-7%	20µM*	?	-2%	/	50µM*
Cc1cc(C)cc(NC(=O)CN2CCN(CCN=CC3=C(O)CC(c4ccc(Cl)cc4)CC3=O)CC2)c1 (stereo not drawn)	5%	-5%	29%	6%	-15%	-19%
Cc1ccc(NC(=O)c2cnc(N3CCN(c4ccccn4)CC3)c3ccccc23)c(Br)c1	1%	0%[11.4 µM]	24%	24µM*	/	-8%
Cc1ccc(S(=O)(=O)Nc2cc(=O)[nH]c(SCC(=O)Nc3ccccc3Cl)n2)cc1	-9%	-2%	44%	-2%	1%	56µM*
COc1ccc(S[C@@H](CCN2CC[C@H](O)CCC2=O)c2ccccc2)cc1	-1%	-8%	45%	-14%	0%	0%
Cc1ccc(-c2noc(CN(C(=O)C34CC5CC(CC(C5)C3)C4)C(C)C)n2)cc1	9%	-17%	15%	0%	-3%	-10%
Cc1ccc(CNc2nc(-c3ccco3)nn2C(=O)c2ccccc2[N+](=O)[O-])cc1	15%	?	?	/	/	8.9µM*
Cc1cccc(C)c1Nc1c(-c2ccccn2)nc2c(C)cccn12	3%	10µM*	-18%	/	/	?
CN(CC(=O)Nc1cccc(F)c1)CC(=O)Nc1ccccc1-c1ccccc1	-9%	-19%	39%	-1%	4%	/
CCOCCCNC(=S)NCCCNc1nc2c(C)cc(C)cc2cc1C#N	?	-8%	106%	24µM*	32%	8%
